# Measurements from publication PMC4336329 (PLoS ONE, 2015).
# The campaign covered roughly 310,000 compounds. About 14,000 (4.5%) showed an effect of 50% or more. Effects have a minus sign here. For the sample, strong results were picked, then their nearest neighbours and some compounds at random.
# Biological target: human ether-à-go-go-related gene (hERG) potassium channel (human, UniProt Q12809)
# Experiment: primary screen, population patch clamp on CHO cells stably expressing hERG; higher = less effect of the substance
# 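Further: peak tail current of the secondary pulse compared with the same well before compound.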
# Chain of human ether-à-go-go-related gene (hERG) potassium channel (Q12809 whole entry, looked up): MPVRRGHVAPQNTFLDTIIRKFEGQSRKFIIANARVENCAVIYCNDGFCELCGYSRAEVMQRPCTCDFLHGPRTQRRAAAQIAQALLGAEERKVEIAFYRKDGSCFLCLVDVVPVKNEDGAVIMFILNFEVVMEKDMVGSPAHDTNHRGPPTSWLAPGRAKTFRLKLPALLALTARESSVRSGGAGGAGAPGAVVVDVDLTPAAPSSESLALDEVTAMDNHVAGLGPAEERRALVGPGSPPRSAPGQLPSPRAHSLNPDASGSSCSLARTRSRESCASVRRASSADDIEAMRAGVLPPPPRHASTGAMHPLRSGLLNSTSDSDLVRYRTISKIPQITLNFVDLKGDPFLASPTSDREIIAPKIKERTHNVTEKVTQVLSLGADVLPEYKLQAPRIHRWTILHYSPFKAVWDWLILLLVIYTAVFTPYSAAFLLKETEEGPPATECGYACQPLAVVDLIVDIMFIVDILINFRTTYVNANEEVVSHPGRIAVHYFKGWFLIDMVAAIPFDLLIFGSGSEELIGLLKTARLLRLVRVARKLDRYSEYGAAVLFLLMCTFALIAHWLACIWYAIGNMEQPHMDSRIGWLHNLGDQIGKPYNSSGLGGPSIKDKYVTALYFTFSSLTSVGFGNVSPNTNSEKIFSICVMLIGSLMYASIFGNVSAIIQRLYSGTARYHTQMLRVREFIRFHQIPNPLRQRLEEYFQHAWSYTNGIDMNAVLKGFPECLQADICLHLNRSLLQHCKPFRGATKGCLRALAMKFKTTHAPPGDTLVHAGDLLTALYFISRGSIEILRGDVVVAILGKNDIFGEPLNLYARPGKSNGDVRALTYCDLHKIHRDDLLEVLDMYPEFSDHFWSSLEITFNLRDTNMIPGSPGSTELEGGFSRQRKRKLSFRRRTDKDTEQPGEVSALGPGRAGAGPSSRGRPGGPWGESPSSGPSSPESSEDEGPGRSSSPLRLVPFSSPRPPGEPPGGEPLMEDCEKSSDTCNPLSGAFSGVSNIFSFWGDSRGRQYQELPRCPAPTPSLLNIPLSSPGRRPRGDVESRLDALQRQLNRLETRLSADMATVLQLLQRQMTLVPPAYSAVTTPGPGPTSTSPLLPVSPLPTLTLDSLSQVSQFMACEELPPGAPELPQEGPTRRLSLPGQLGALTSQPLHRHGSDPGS
row,Structure (SMILES),"hERG current change (%, negative = inhibition) at 10uM [%]"
1,COc1ccc(C2(C)NC(=O)N(CC(=O)Nc3ccc(C)cc3Br)C2=O)cc1OC (stereo not shown),1.02
2,O=C(NCC1COCCO1)C1CCN(S(=O)(=O)c2ccccc2)CC1 (stereo not shown),-7.05
3,Cc1ccc2cc(C(c3nnnn3C3CCCC3)N(Cc3ccccc3)Cc3ccco3)c(=O)[nH]c2c1 (stereo not shown),10.7
4,CCOC(=O)CC1CCCCN1Cc1nc(-c2ccc(F)c(OC)c2)oc1C (stereo not shown),-65.5
5,CCN(CC(=O)NCc1ccc(Cl)cc1)C(=O)/C=C/c1cccs1,-49.1
6,O=C(CNC(=O)c1ccccc1Br)N/N=C/c1cccs1,4.8
7,O=C(O)c1ccccc1OCc1ccccc1Cl,6.55
8,Cc1csc(CN(C)C(=O)C2CCC(=O)N(CCCc3ccccc3)C2)n1 (stereo not shown),-5.37
9,Cc1cccc(NCC(=O)N/N=C\c2cccc(Oc3ccccc3)c2)c1,20.1
10,O=C(Nc1cccc(Br)c1)c1cc(=O)c2ccccc2o1,19.4
11,CC1(C)CC2(CC(c3ccccc3)Oc3cc(O)ccc32)NC(=O)N1 (stereo not shown),3.54
12,CCCn1c2ccccc2c2cn[nH]c(=O)c21,12
13,CCNC(=O)O/N=C(\C)c1sc(-c2ccc(Cl)cc2)nc1C,-23.9
14,Cc1cc2c(n1-c1ccc(Br)cc1)CC(C)(C)CC2=O,-33.5
15,N=c1c2c(-c3ccccc3)c(-c3ccccc3)n(Cc3ccco3)c2ncn1CCN1CCOCC1,-75.9
16,CS(=O)(=O)N1CCC(C(=O)Nc2ccc(C(F)(F)F)cc2)CC1,12.4
17,CN1CCN(C(=O)/C=C\c2ccc(Cl)cc2)CC1,-41
18,CCc1c(C)sc(NC(=O)Cc2ccccc2OC)c1C(=O)N1CCOCC1,-16.4
19,CCOc1ccc2nc(N3CCC(C(=O)Nc4nnc(CC)s4)CC3)sc2c1,11.9
20,Cc1sc2nc(CN3CCCC3)nc(N3CCN(C(=O)c4ccco4)CC3)c2c1C,-68.6
21,COc1ccc(/C=C/C=N/NC(=O)COc2ccc(OC)cc2)cc1,1.85
22,O=C(COC(=O)c1cc([N+](=O)[O-])ccc1N1CCOCC1)c1ccccc1Cl,-2.75
23,CN(C)CCOCCSc1ccc(Cl)cc1.O=C(O)C(=O)O,-37.3
24,CCN(CC)c1ccc(C(=O)c2ccccc2C(=O)O)c(O)c1,3.8
25,CCN1CCN(CCCCOc2ccccc2F)CC1.O=C(O)C(=O)O,-9.65
26,Cc1ccc(Nc2nnc(SCC(=O)Nc3ncc(S(=O)(=O)c4ccc([N+](=O)[O-])cc4)s3)s2)cc1,-14.5
27,Cc1cccc(N2CN(Cc3cccnc3)CNC2=S)c1,-3.28
28,CC(NC(=O)C(=O)NCCCn1ccnc1)c1ccccc1 (stereo not shown),15.6

row,Structure (SMILES),"hERG current change (%, negative = inhibition) at 10uM [%]"
1,CCc1cccc(NC(=O)c2cnn(-c3ccccc3)c2C)c1,-56
2,CNC(=O)c1ccsc1NC(=O)C1CCCN1S(=O)(=O)c1cccs1 (stereo not shown),7.6
3,Cc1ccccc1OCC(=O)N1CCC2(CC1)CC(=O)c1ccccc1O2,-57.5
4,O=C(O)c1ccccc1OCCOc1ccccc1,3.63
5,COc1ccc2c(c1OC)CN(C)CCc1cc3c(cc1C(O)C2)OCO3 (stereo not shown),-27.1
6,O=C(CO/N=C/c1ccc(OC(F)F)cc1)NCc1ccc(F)cc1,-79.2
7,CCCCn1c(-c2ccco2)nc2ccccc2c1=O,-12.2
8,O=S(=O)(c1ccc(F)cc1)N1CCN=C1SCc1cccnc1,-27.6
9,Cn1c(N)c(C(=O)COC(=O)c2nc(Cl)ccc2Cl)c(=O)n(C)c1=O,-11.2
10,CCOc1ccc(C(=O)NC(C(=O)NCC(c2cccs2)N(C)C)C(C)C)cc1 (stereo not shown),-19.8
11,Cc1ccc(OCCNCc2ccccc2)c(C)c1.O=C(O)C(=O)O,-6.1
12,O=C(OCCN(CCOC(=O)c1ccncc1)S(=O)(=O)c1cccs1)c1ccncc1,-77.3
13,Cn1nnnc1P(=O)(c1ccccc1)c1ccccc1,7.84
14,Cc1noc(/C=C/c2ccco2)c1S(=O)(=O)N1CCC(C(=O)N(C)Cc2ccccc2)CC1,-4.68
15,NS(=O)(=O)c1cc(C(=O)O)cc(N2CCCC2)c1Oc1ccccc1,0.0774
16,COCCCn1c(SCC(=O)O)nc2cc(OC)c(OC)cc2c1=N,9.07
17,O=C(O)CCC(=O)N1CCN(c2ccccn2)CC1,9.16
18,Fc1ccccc1CN1CCC(Cc2ccccc2)CC1,-24.4
19,NC(=O)C1CCN(c2ccc(C(F)(F)F)cc2[N+](=O)[O-])CC1,-20.1
20,O=C(CCN1CCN(C(c2ccccc2)c2ccccc2)CC1)N/N=C/c1ccc(O)cc1O,-53.1
21,Cc1cc(C)c(S(=O)(=O)NCCOc2ccccc2)c(C)c1-n1cnnn1,7.74
22,Cc1noc(C)c1COc1cccc(C(=O)OCC(=O)N2CC(=O)Nc3ccccc32)c1,-0.541
23,CN1CCN(c2nc(-c3ccc(Cl)s3)cs2)CC1,-3.91
24,CCc1ccc(NC(=O)CN2CCCN(S(=O)(=O)c3ccc(F)cc3)CC2)cc1,-63.9
25,N/C(Cc1ccc([N+](=O)[O-])cc1)=N\OC(=O)c1ccc(Br)cc1,-41.5
26,O=C(Nc1cc(-c2nc3ccccc3s2)ccc1Cl)c1ccc2c(c1)OCO2,7.51
27,CCOC(=O)CN1C(=O)/C(=C2\SC(=S)N(NC(=O)c3cccnc3)C2=O)c2ccccc21,11.5
